Experiment [1] in a line: binders of probe aFSTL3 on microarray, primary screen, stem cell growth factor project, biochemical, small-molecule microarray, fluorescence 635/667 (AID 1064).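 Note: measures binding of the biotinylated anti-FSTL3 antibody to printed compounds.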 The conditions noted are these: higher = more signal.
Experiment [2] is described as follows: binders from COS7 lysate, DM2A8 probe, primary screen, torsin A project, cell lysate, small-molecule microarray, fluorescence 635/667 (AID 1065). The following applies: higher = more signal, COS7 lysate expressing mutant human TOR1A.
The nature of experiment [3]: binders of probe aFGF2 on microarray, primary screen, stem cell growth factor project, biochemical, small-molecule microarray, fluorescence 635/667 (AID 1067).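 Note: measures binding of biotinylated aFGF2 protein to printed compounds on slides; z-score merges feature fluorescence and signal-to-noise across triplicate slides.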 The conditions noted are these: higher = more signal.
Experiment [4] can be described thus: binders of probe aFGF10 on microarray, primary screen, stem cell growth factor project, biochemical, small-molecule microarray, fluorescence 635/667 (AID 1071).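 Note: score merges 667 nm spot intensity and signal to noise from triplicate slides.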 The following applies: higher = more signal.
Experiment [5] deals with Neurogenic locus notch homolog protein 2 (Homo sapiens) (UniProt Q04721). Put plainly: Notch2 binders on small-molecule microarrays, primary screen, biochemical, small-molecule microarray, 635 nm fluorescence, stem cell growth factors (AID 1073). The following applies: Notch2 binding, higher = more signal.
Chain of Neurogenic locus notch homolog protein 2 (Homo sapiens) (Q04721 whole entry, looked up, canonical isoform): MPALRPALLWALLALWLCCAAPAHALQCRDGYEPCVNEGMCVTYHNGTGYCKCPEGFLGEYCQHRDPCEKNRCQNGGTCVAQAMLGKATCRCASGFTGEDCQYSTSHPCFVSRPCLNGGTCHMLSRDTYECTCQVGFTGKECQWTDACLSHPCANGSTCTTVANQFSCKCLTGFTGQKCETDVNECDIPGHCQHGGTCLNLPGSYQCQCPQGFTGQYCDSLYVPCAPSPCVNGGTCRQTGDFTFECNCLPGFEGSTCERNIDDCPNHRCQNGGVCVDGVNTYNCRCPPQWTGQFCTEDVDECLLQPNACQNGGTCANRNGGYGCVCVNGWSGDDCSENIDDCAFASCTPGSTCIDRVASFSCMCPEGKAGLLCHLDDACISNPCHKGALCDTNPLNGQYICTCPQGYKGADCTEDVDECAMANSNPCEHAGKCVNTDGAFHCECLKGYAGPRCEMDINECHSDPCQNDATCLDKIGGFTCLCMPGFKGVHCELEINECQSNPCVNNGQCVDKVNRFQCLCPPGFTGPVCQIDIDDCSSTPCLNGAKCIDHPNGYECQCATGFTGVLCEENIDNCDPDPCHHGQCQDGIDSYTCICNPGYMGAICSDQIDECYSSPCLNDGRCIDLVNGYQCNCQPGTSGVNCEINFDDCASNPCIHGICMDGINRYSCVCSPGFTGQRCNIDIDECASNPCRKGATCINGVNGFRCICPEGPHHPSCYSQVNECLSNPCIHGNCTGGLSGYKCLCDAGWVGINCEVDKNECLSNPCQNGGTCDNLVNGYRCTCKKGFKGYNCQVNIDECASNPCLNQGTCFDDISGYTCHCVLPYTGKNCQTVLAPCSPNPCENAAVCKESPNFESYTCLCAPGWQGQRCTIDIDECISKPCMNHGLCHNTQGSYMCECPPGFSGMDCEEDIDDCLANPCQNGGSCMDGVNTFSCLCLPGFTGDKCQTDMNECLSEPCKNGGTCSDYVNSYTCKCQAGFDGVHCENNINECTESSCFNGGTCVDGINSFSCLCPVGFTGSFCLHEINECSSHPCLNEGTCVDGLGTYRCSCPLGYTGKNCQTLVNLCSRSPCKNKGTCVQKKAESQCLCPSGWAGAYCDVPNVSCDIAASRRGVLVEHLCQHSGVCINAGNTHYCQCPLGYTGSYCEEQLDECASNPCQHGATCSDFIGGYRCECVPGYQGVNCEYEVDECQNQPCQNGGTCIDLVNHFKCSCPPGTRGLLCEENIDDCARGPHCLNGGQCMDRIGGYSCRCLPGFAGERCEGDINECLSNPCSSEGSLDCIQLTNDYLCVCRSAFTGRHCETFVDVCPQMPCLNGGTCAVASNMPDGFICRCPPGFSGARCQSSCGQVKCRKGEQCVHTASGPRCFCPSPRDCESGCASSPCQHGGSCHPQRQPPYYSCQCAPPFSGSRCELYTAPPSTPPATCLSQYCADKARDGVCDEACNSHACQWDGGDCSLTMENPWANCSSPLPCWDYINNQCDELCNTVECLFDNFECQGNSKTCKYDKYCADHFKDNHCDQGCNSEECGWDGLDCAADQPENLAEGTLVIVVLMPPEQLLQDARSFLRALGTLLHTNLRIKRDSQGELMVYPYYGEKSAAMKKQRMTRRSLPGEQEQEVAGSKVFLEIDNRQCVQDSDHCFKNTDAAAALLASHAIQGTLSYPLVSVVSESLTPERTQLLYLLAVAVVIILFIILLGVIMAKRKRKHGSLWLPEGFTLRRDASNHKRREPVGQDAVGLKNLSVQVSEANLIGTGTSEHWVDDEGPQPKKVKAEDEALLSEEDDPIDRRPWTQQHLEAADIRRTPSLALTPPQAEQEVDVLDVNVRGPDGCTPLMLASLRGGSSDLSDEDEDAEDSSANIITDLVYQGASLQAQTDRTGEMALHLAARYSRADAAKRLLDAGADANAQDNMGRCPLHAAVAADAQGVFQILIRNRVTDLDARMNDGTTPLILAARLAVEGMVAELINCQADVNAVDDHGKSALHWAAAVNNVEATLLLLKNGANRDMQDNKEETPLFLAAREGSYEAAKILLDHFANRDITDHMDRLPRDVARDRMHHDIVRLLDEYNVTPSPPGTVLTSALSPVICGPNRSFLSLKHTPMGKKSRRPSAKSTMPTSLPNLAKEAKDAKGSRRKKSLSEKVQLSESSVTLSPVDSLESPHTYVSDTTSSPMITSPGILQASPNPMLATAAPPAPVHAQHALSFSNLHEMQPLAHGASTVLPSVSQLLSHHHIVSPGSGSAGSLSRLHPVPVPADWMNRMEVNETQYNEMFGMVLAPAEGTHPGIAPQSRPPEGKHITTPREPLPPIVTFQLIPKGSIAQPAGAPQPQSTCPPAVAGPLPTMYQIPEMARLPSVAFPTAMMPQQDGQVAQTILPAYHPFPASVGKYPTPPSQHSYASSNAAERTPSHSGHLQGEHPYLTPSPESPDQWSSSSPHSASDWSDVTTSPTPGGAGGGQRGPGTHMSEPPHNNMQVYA
Experiment [6] deals with Pro-neuregulin-1, membrane-bound isoform (Homo sapiens) (UniProt Q02297). Put plainly: NRG1 binders on small-molecule microarrays, primary screen, psychiatric disease protein project, biochemical, small-molecule microarray, fluorescence 635/667 (AID 1075).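 Note: score combines 667 nm spot fluorescence with signal to noise.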 The following applies: NRG1 binding, 635 nm fluorescence, higher = more signal.
Chain of Pro-neuregulin-1, membrane-bound isoform (Homo sapiens) (Q02297 whole entry, looked up, the tested form may be a part, canonical isoform): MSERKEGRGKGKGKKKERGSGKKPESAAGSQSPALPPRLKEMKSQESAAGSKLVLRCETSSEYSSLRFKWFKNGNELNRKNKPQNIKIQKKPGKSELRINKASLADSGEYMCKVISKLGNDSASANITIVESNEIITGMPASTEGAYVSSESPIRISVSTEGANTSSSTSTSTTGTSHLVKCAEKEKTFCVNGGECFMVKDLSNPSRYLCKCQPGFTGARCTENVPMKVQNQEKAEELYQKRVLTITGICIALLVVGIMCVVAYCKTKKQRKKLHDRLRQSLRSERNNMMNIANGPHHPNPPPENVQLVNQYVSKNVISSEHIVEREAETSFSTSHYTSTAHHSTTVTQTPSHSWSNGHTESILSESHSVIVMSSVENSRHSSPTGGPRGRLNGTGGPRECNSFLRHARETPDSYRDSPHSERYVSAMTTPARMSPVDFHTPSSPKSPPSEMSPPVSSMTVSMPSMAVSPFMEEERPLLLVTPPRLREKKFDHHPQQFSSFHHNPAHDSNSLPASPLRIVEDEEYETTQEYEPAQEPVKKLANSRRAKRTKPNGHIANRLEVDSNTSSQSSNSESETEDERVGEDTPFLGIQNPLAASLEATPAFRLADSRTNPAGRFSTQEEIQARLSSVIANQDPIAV
Experiment [7] concerns Neuregulin-1 EGF-like domain. Briefly: binders of neuregulin-1 EGF-like domain, primary screen, biochemical, small-molecule microarray, 635 nm fluorescence (AID 1081).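 Note: binding of the protein to compounds printed on small-molecule microarray slides.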 The following applies: small-molecule microarray binding, higher = more signal.
A short description of experiment [8]: FRG1 promoter luciferase signal modulators, primary screen, FRG1 inhibition for FSHD, cell-based, C2C12 myotubes, firefly/Renilla luciferase, luminescence (AID 1084). The conditions noted are these: higher = more signal, called active from +8 up or from −8 down.
Experiment [9] in a line: binders of probe aFST on microarray, primary screen, stem cell growth factor project, biochemical, small-molecule microarray, fluorescence 635/667 (AID 1086).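 Note: score merges 667 nm fluorescence with signal-to-noise of each printed compound spot.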 The following applies: higher = more signal.
Experiment [10] in a line: binders of probe aHhip on microarray, primary screen, stem cell growth factor project, biochemical, small-molecule microarray, fluorescence 635/667 (AID 1087).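 Note: score merges spot fluorescence at 667nm with spot signal to noise ratio.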 The following applies: higher = more signal.

Each structure is given as a SMILES string. Calls of active or inactive are those of the source.

For `C[C@@H]1CC[C@H]2C(=O)N3[C@@H](CC[C@@H](C)[C@@H]3c3cccc(N4CCOCC4)c3)C(=O)N2[C@H]1c1cccc(N2CCOCC2)c1`, the composite z-score is 0.0943 in experiment [1]; 0.378 in experiment [2]; -0.166 in experiment [3]; 0.616 in experiment [4]; 0.92 in [5]; 0.414 in [6]. In addition, the values for the composite z-score in [7], in [9] and in experiment [10] were 1.1, 0.619 and 1.3, respectively. The z-score in experiment [8] is -0.531 (inactive).
In the case of `CO[C@@H]1COC(=O)[C@@H]2CCCN2C(=O)CC=C[C@@H](C)[C@H](OC)COC(=O)[C@@H]2CCCN2C(=O)CC=C[C@H]1C`, the composite z-score was -0.614 in experiment [1]; 0.164 in [2]; -0.113 in experiment [3]; 0.0311 in experiment [4]; -0.545 in [5]; -0.312 in [6]. For the same molecule, the values for the composite z-score in experiment [7], in experiment [9] and in experiment [10] were 0.732, -0.0975 and 0.347, respectively. The z-score in experiment [8] was 0.47 (inactive).
Consider `C=CCc1cccc([C@@H]2[C@@H](C)CC[C@H]3C(=O)N4[C@H](c5cccc(CC=C)c5)[C@@H](C)CC[C@H]4C(=O)N23)c1`, for which the composite z-score in experiment [1] was 0.0575; in experiment [2] it was 0.537; in experiment [3], -0.0677; in experiment [4], 0.873; in experiment [5] it was 1.07; in experiment [6], 1.12. For the same molecule, the composite z-score came out at 0.536 in [7], 0.56 in [9] and 0.154 in experiment [10]. Also, the z-score in [8] is 0.313 (inactive).
On to `COc1ccc([Si](C)(C)[C@@H]2[C@@H](CCO)O[C@]3(C(=O)N(Cc4ccc(NC(=O)[C@H](C)O)cc4)c4ccccc43)[C@H]2C)cc1`, for which the composite z-score in experiment [1] is 0.0169; in experiment [2], 0.395; in [3], -0.0606; in [4] it was 0.585; in experiment [5], 0.684; in experiment [6], 1.05. Moreover, the results for the composite z-score in experiment [7], in [9] and in [10] were 1.19, 0.152 and -0.0618, respectively. In addition, the z-score in experiment [8] is -4.16 (inactive).
As to `COc1cccc([C@@H]2[C@@H](C)CC[C@H]3C(=O)N4[C@H](c5cccc(OC)c5)[C@@H](C)CC[C@H]4C(=O)N23)c1`, the composite z-score in experiment [1] is -0.197; in experiment [2], 0.683; in [3], -0.0355; in experiment [4] it was 0.483; in [5], 1.01; in [6], 0.25. In addition, the composite z-score in [7] is 0.285; in experiment [9], 0.0794; in experiment [10], -0.0994. For the same molecule, the z-score in [8] is -1.21 (inactive).
Regarding `C=C(C)[C@@H]1CC=C(C(O)C2C=CC3C(=O)NC(=O)C3N2Nc2ccccn2)CC1` (stereo not given in full), the composite z-score in experiment [1] stood at 0.541; in experiment [2], 1.27; in [3], 0.0127; in [4] it was 1.07; in experiment [5], 1.61; in [6], 1.36. For the same molecule, the composite z-score was found to be 1.35 in experiment [7], 1.5 in [9] and 0.0524 in [10]. The z-score in experiment [8] was 1.65 (inactive).
With `CC(C)[Si](OCC[C@H]1O[C@]2(C(=O)N(Cc3ccccc3)c3ccccc32)[C@@H](C)[C@@H]1[Si](C)(C)O)(C(C)C)C(C)C`, the composite z-score in experiment [1] was -0.143; in [2], -0.149; in experiment [3], -0.25; in experiment [4] it was 0.164; in [5] it was -0.0407; in experiment [6], 0.676. In addition, the composite z-score was -0.0474 in experiment [7], 0.292 in [9] and 0.0373 in experiment [10]. Besides, the z-score in experiment [8] was 0.562 (inactive).
Regarding `CO[C@H]1COC(=O)[C@H](C)COC(=O)[C@H](Cc2ccccc2)NC(=O)CC=C[C@H]1C`, the composite z-score in experiment [1] is 0.34; in [2] it was 0.355; in experiment [3], -0.167; in experiment [4], -0.106; in experiment [5], -0.889; in experiment [6] it was -0.339. The composite z-score was -0.942 in experiment [7], 0.0716 in experiment [9] and -0.455 in [10]. For the same molecule, the z-score in [8] is -0.412 (inactive).
In the case of `COCCOC(=O)N1C(=O)[C@@]2(c3cc(C#CC4=CCCCC4)ccc31)[C@H](C(=O)NC[C@H](O)c1ccccc1)[C@H]1C(=O)O[C@H](c3ccccc3)[C@H](c3ccccc3)N1[C@@H]2c1ccccc1OCCO`, the composite z-score in experiment [1] stood at 0.462; in experiment [2], 0.333; in experiment [3], 0.126; in experiment [4], 0.467; in experiment [5], 1.15; in experiment [6], 0.616. For the same molecule, the results for the composite z-score in experiment [7], in [9] and in [10] were 1.09, 0.881 and 0.259, respectively. In addition, the z-score in [8] is -0.0011 (inactive).
On to `CCCC[C@@H]1C[C@H]1[C@@H](NC(=O)c1ccccc1)c1ccccc1C(F)(F)F`, for which the composite z-score in experiment [1] turned out to be 0.135; in experiment [2] it was 0.281; in experiment [3] it was 0.149; in [4] it was 0.189; in experiment [5] it was 1.13; in experiment [6], 1.97. Further, the results for the composite z-score in experiment [7], in [9] and in [10] were 0.828, 0.819 and -0.189, respectively. Further, the z-score in experiment [8] was 0.822 (inactive).
Take `C=C(CCCC)/C(=C/C[C@@H](OC(=O)c1ccncc1)c1ccc(CO)o1)c1cnc2ccccc2c1`: the composite z-score is -0.297 in [1]; 0.702 in [2]; 0.0263 in [3]; 1.08 in experiment [4]; 1.59 in experiment [5]; 0.786 in experiment [6]. Further, the composite z-score in experiment [7] was found to be 0.743; in experiment [9], 0.972; in experiment [10], 0.224. Besides, the z-score in [8] was -0.452 (inactive).
For `O=C1c2ccccc2[C@@]2(Cc3ccccc3N(CC(F)(F)F)C2=O)[C@H](c2ccc(CO)cc2)N1C1CCCCC1`, the composite z-score was -0.2 in [1]; 0.438 in [2]; -0.0199 in experiment [3]; 0.354 in experiment [4]; 0.455 in [5]; 0.492 in experiment [6]. Besides, the composite z-score was 1.47 in [7], -0.415 in experiment [9] and -0.0618 in experiment [10]. Besides, the z-score in experiment [8] was -0.555 (inactive).
In the case of `C=CC[C@]1(C(=O)OC)N=C(c2ccc(OCCCO)cc2)O[C@H]1c1ccccc1CN=[N+]=[N-]`, the composite z-score is 2.1 in experiment [1]; 0.164 in [2]; -0.0004 in experiment [3]; -0.564 in experiment [4]; -0.543 in experiment [5]; 0.391 in experiment [6]. Further, the composite z-score is 0.863 in [7], 0.629 in experiment [9] and -0.0994 in experiment [10]. Further, the z-score in experiment [8] was -1.55 (inactive).
As for `CC(C)(C)OC(=O)CC[C@]1(C(=O)NCCN2CCOCC2)N=C(c2ccc(OCCCO)cc2)O[C@H]1c1ccccc1CN=[N+]=[N-]`, the composite z-score in experiment [1] worked out at 0.182; in [2] it was 1.16; in [3], 0.0402; in experiment [4], 0.07; in experiment [5], 1.24; in [6], 1.73. Besides, the composite z-score in experiment [7] was 1.42; in experiment [9], 0.278; in experiment [10], -0.0672. The z-score in experiment [8] was 2.72 (inactive).
Consider `CCOC(=O)C[C@H]1[C@H](OC(=O)c2cc3ccccc3oc2=O)[C@@H](NC(=O)c2ccc3ccccc3c2)c2cc(OCCCO)ccc2N1C(=O)c1ccc2ccccc2n1`, for which the composite z-score in [1] is -0.522; in experiment [2], 0.128; in [3] it was -0.0336; in experiment [4], 1.11; in [5] it was 1.09; in experiment [6], 0.384. Also, the composite z-score in experiment [7] is 1.03; in experiment [9], 0.518; in experiment [10], -0.0994. Besides, in [8], the z-score is -0.881 (inactive).
On to `C=CCC(OC(C)=O)[C@@H]1[C@@H](N(Cc2ccc(-c3cccc(C(F)(F)F)c3)o2)C(=O)Cc2ccc(F)cc2)c2cc(OCCCO)ccc2N1C(=O)c1ccc(-c2ccccc2)cc1` (stereo not given in full), for which the composite z-score was 0.142 in experiment [1]; -0.0983 in [2]; -0.129 in experiment [3]; -0.556 in [4]; -0.606 in experiment [5]; -0.0704 in experiment [6]. The composite z-score in experiment [7] was -0.387; in experiment [9] it was 0.0417; in experiment [10], -0.236. The z-score in [8] was -0.245 (inactive).

For the origin of these results see PubChem BioAssay.
